# D2 PAM-1: Beta-Arrestin HTS for Positive Allosteric Modulators of the Human D2 Dopamine Receptor: Potentiators | D(2) dopamine receptor (Homo sapiens), P14416 | DiscoveRx D2 beta-arrestin cells, luminescence, 90 min; 100% = 57 uM dopamine signal | potentiation, % (test concentration not listed) | actives 0.23% (n = 360,000) | AID 624464, 2012; in the data active means potentiation above about 50%; inconclusive means mostly about 30% to 49%
# Target sequence (P14416 whole entry, looked up): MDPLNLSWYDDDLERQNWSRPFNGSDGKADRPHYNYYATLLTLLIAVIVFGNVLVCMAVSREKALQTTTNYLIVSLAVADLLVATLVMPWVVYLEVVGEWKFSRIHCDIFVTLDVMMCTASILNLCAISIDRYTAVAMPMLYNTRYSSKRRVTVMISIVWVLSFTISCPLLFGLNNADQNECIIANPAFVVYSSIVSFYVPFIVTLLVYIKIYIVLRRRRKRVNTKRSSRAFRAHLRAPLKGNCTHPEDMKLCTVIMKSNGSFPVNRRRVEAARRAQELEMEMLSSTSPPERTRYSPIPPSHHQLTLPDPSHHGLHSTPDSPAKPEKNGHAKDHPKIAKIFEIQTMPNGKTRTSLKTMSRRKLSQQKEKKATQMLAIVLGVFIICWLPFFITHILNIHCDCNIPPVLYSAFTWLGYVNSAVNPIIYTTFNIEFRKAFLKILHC
#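 D2 cells co-treated with compound plus 50 nM dopamine (EC20) for 90 min at 37 deg C to detect potentiation. Beta-arrestin recruitment was read as enzyme-fragment luminescence after 1 h at ambient temperature. Full response was set by 57 uM dopamine.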
# D2 ag-1: Beta-Arrestin HTS for Positive Allosteric Modulators of the Human D2 Dopamine Receptor: Agonists | activation, % (concentration not given with the values) | actives 0.084% (n = 360,000) | DiscoveRx PathHunter D2 beta-arrestin, luminescence, 90 min; 100% = 57 uM dopamine signal; in the data active means activation above about 40%; inconclusive means between about 15% and that limit
#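 DiscoveRx PathHunter D2 beta-arrestin cells (2,100/well) attached overnight, then compound-stimulated 90 min at 37 C in HBSS/10 mM HEPES/0.1% Tween-20 buffer; beta-galactosidase complementation read by luminescence after 1 h at ambient temperature. Dopamine 57 uM final (EC100) as control.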
# D2 ag-2: HTS Assay for Allosteric Agonists of the Human D2 Dopamine Receptor: Primary Screen for Agonists; D(2) dopamine receptor (Homo sapiens), P14416; actives 0.53% (n = 340,000); HEK293 T-REx D2 cells, calcium flux agonist mode; activation, % at 2 µM; AID 485358, 2010;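 active means activation over 3 SD above normal in the single-dose calcium agonist read, cut at about 30% in these data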; further: 0% is about no effect
#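 Tetracycline-induced HEK293 T-REx cells with force-coupled D2 receptor, plated overnight at 30 C, loaded with no-wash calcium dye. After a 10 s baseline, compound was pin-added and calcium flux read kinetically for 180 s; calcium rises flagged agonists.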
# D2 antag: HTS Assay for Allosteric Antagonists of the Human D2 Dopamine Receptor: Primary Screen for Antagonists; D(2) dopamine receptor (Homo sapiens), P14416; HEK293 TREx D2 cells, calcium flux, dopamine EC80; inhibition, % at 10 µM; actives 2% (n = 340,000); AID 485344, 2010; in the data active means inhibition above about 30%; inactive means below that, where a call was filed; further: 0% is about no effect
#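 HEK293 T-REx D2 cells, tet-induced, calcium dye no-wash. Cpd pintool add, 180 s kinetic, then EC80 DA, 180 s kinetic. Ca flux read.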
# D2 PAM-2: HTS Assay for Positive Allosteric Modulators of the Human D2 Dopamine Receptor: Primary Screen for Potentiators; D(2) dopamine receptor (Homo sapiens), P14416; potentiation, % at 10 µM; HEK293 T-REx D2, calcium flux, EC20 dopamine potentiation; actives 0.34% (n = 340,000);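 active means potentiation over 3 SD above the plate norm, cut at about 30% in these data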; further: 0% is about no effect
#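 Potentiation of an EC20 dopamine calcium response is measured in a force-coupled, tetracycline-inducible Hek293 Trex D2 line. Compound-only kinetic reads over 180 s flag agonists before dopamine addition.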
# An asterisk follows results filed as active; ? = inconclusive; / = not tested or not shown. Hits are enriched below; roughly 2.4% of the tested compounds scored in any of these assays.
SMILES,D2 PAM-1,D2 ag-1,D2 ag-2,D2 antag,D2 PAM-2
COC(=O)CCC(=O)OC1(C)C(=O)C=C2C=C(C3CC3)N(CC(C)C)C=C2C1=O (centres undefined),/,/,0.0,31.5*,-2.0
CC(=O)Nc1ccc(S(=O)(=O)N(C)c2ccc(OCC(=O)Nc3ccccc3C(C)=O)cc2)cc1,-11.5,-3.0,0.8,-7.2,1.1
CCc1ccc(S(=O)(=O)Nc2nccs2)cc1,-7.0,3.8,0.3,10.5,37.8*
Cc1cc(C)c(NC(=O)C(C)Sc2nnc(-c3ccco3)n2-c2ccccc2)c(C)c1 (centres undefined),/,/,-0.1,10.3,7.3
COc1ccc(C)cc1NC(=O)c1cc2c(=O)n3ccccc3nc2n1C,1.7,0.1,0.6,12.7,11.0
CNC(=S)N1N=C(c2ccc(OC)cc2)CC1c1ccccc1Cl (centres undefined),0.7,-1.8,-0.1,33.5*,7.4
COCCNC(=O)CCn1c(=O)c2cc(OC)c(OC)cc2n(CC(=O)Nc2ccc(F)c(Cl)c2)c1=O,/,/,-0.3,/,0.5
O=[N+]([O-])c1ccccc1/C=C/CN1CCCCC1,-19.6,5.6,0.3,36.4*,-17.9
Cc1ccc(C)c(NS(=O)(=O)c2ccc(OCC(=O)N3CCOCC3)cc2)c1,-7.7,-3.8,-0.2,32.3*,-2.6
CC1CCN(CCCCOc2ccccc2[N+](=O)[O-])CC1,-27.8,0.4,0.6,79.8*,-25.6
COc1ccc([C@H]2C[C@@H](O)[C@H](n3cc(C4CC4)nn3)CN2C(=O)c2cccs2)cc1,3.2,-3.7,/,/,/
O=C1CCN(Cc2cccnc2)CCN1[C@H](CO)c1ccccc1,-6.3,-0.2,0.2,0.2,-7.8
CC(C)CC(OC(=O)c1nsc(Cl)c1Cl)C(=O)NC1CCCC1 (centres undefined),-3.3,-2.7,-1.3,68.8*,0.7
Cc1ccccc1OC(=O)CSc1nnc(-c2cccs2)o1,/,/,0.8,/,6.7
Cc1ccc2sc(NC(=O)C3CC3)nc2c1C,-8.4,-0.7,0.3,6.7,36.1*
COc1cc(OC)c(N(C)C(=O)Nc2cn(CC(C)C)c(=O)c3ccccc23)cc1Cl,/,/,-0.6,/,4.6
CC(=O)c1ccc(NC(=O)C[n+]2cccc(C)c2)cc1,-2.7,-2.4,0.3,36.6*,7.9
COc1ccc(-c2cc3ccccc3n2CC(O)CN2CCCCC2)cc1 (centres undefined),-23.5,-0.2,0.6,42.9*,-22.2
Cc1cc(C)c(O)c(-c2cc(C(=O)Nc3ccc(S(=O)(=O)N4CCOCC4)cc3)[nH]n2)c1,15.8,3.9,0.8,-6.5,35.8*
CCn1c2ccccc2c2cc(NC(=O)c3cccc([N+](=O)[O-])c3)ccc21,-1.9,0.7,0.9,42.0*,-12.5
CCCN(CCC)c1cc(C)nc2nc(-c3ccc(C(C)(C)C)cc3)nn12,/,/,/,/,10.6
O=C(COc1ccccc1Cl)Nc1cc(-c2ccccc2F)nn1-c1ccccc1,/,/,0.6,/,-1.6
COc1ccc(S(=O)(=O)N(Cc2nc(-c3ccc(Cl)cc3)no2)C2CCCCC2)cc1,/,/,3.1,/,-3.6
O=C(O)CCc1ccc(-c2ccc(Cl)cc2)n1CC(=O)Nc1ccccc1,-4.9,-1.2,-2.0,-8.6,35.6*
c1ccc(-c2cn3c(n2)SCC3)cc1,-18.3,-3.1,-1.1,4.3,30.2*
COc1cccc(OC)c1OCCNCC1COc2ccccc2O1 (centres undefined),-23.5,0.9,/,/,/
COc1ccc(NC(=O)CN(C)C(=O)CCSc2ccc(F)cc2)cc1,-34.3,-4.2,-0.1,33.7*,17.7
Cc1ccc(NC(=S)NC2CCN(Cc3ccccc3)CC2)cc1,-34.5,-1.5,0.3,83.7*,-16.7
S=C(Nc1ccccc1)NC1CCN(Cc2ccccc2)CC1,-39.5,-4.2,1.4,92.1*,-26.9

# Bioassay records as filed in PubChem BioAssay.
